Among the data in ChEMBL document CHEMBL3988442, “University of Dundee, Small-Polar-MMV Screening Library” (2021) are Percent Effect values, retold here.

Holding throughout (parameters): scale not given: direction of the effect not stated beside the values
Test [1] has as its target Protein translocase subunit SecA (Escherichia coli (strain K12)) (UniProt P10408). Briefly: Assay to Identify E. coli SecA ATPase Inhibitors. The test is classed as functional. The note with it: 30 µM.
Test [2] has as its target T1, Ubiquitin-activating enzyme e1, putative (Leishmania donovani (strain BPK282A1)) (UniProt E9BSI1).
T1 sequence (whole entry): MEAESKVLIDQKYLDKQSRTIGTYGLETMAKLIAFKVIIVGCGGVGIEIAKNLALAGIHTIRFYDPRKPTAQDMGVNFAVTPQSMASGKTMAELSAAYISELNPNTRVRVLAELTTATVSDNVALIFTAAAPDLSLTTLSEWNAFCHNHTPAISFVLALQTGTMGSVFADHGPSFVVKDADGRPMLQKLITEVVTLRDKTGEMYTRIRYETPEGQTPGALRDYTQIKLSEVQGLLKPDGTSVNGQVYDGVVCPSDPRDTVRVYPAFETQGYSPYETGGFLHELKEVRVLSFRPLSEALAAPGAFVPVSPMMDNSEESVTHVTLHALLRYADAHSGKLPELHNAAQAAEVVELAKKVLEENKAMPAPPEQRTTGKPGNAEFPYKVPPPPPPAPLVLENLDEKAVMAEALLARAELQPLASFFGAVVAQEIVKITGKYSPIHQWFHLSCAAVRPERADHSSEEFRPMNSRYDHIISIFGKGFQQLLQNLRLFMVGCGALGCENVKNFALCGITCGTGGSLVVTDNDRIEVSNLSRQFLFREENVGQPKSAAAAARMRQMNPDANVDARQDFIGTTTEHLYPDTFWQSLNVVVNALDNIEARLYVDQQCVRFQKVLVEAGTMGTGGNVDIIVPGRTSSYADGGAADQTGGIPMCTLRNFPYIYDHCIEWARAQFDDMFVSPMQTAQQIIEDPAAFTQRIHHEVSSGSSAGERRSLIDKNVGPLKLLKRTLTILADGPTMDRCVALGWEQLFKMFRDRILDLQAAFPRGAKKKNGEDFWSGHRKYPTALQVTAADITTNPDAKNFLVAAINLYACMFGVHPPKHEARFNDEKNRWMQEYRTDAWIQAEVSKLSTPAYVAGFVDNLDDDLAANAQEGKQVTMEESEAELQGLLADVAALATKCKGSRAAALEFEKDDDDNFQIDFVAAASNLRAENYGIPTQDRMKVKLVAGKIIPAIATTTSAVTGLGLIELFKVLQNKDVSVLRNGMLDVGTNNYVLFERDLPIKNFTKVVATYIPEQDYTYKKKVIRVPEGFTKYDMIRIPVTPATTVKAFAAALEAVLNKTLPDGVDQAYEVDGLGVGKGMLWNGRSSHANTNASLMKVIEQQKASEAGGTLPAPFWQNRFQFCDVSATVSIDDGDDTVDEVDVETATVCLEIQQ
Briefly: Leishmania donovani Ubiquitin Activating Enzyme (LdE1). Format: functional. Conditions: 30 µM.

Test [3] deals with AMP-activated protein kinase, AMPK (Homo sapiens) (UniProt P54646+O43741+P54619+Q9UGJ0+Q9Y478+Q13131+Q9UGI9). Briefly: AMP-dependent Kinase enzyme assay. An in vitro enzyme assay that detects ADP turnover that is directly proportional to AMPK activity. This uses naive AMPK that is activated during the assay with MK-8722. Conditions: 30 µM. The test is classed as functional.
For test [4], the target named is Sialic acid-binding Ig-like lectin 9 (Homo sapiens) (UniProt Q9Y336). Briefly: Hs-Siglec9 ALPHAscreen SOP 20170721. Conditions: 10 µM. (In Alpha technology, singlet oxygen from a donor bead excites a nearby acceptor bead.)
Chain of Sialic acid-binding Ig-like lectin 9 (Homo sapiens) (Q9Y336 whole entry): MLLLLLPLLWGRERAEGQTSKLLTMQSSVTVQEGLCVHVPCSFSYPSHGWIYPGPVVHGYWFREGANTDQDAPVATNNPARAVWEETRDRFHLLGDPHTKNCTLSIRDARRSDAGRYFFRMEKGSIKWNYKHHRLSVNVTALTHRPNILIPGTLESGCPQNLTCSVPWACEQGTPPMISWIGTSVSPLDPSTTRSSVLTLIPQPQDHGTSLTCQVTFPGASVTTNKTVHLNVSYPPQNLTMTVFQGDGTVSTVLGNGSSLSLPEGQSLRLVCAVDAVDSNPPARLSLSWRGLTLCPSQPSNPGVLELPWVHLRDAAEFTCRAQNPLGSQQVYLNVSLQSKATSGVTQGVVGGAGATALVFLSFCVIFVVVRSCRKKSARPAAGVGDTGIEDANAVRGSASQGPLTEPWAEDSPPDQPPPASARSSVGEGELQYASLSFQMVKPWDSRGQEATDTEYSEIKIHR
For test [5], the system named is Trypanosoma cruzi. Briefly: Trypanosoma cruzi phosphomannomutase and mannose-1-phosphate guanylyltransferase assay. The test is classed as functional. The note with it: 10 µM.
In test [6] the target is T2, Arginase-2, mitochondrial (Homo sapiens) (UniProt P78540).
T2 sequence (whole entry): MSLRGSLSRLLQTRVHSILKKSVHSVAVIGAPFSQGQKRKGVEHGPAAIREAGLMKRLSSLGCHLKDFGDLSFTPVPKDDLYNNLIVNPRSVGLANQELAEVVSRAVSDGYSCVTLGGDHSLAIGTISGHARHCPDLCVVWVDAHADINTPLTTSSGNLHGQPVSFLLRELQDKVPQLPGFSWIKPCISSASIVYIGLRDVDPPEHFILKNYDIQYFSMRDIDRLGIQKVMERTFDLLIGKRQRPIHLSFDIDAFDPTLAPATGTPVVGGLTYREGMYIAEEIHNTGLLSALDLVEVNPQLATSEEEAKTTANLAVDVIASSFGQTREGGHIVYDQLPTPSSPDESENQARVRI
Briefly: in vitro enzyme assay to detect the production of urea directly proportional to the activity of Arginase II. Further: in the data most compounds retested in dose-response had high values. Format: functional. Conditions: 33.3 µM.

In test [7] the target is T3, Proteasome subunit beta (Trypanosoma cruzi) (UniProt O96673).
T3 sequence (whole entry): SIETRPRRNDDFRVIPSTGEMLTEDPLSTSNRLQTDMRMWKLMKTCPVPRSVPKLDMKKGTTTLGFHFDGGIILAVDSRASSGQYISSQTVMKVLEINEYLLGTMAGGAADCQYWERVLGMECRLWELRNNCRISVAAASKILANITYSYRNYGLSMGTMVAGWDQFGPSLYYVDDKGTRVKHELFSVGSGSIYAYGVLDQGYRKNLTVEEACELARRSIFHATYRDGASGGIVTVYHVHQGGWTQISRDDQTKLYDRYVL
Briefly: Trypanosoma cruzi proteasome chymotrypsin-like activity (TcProtChymo) assay. Further: in the data most compounds retested in dose-response had high values. The test is classed as functional. Conditions: 9.37 µM.

For test [8], the species on record is Homo sapiens. Briefly: To identify inhibition of the IFN signalling (Jak-Stat) pathway via expression of an eGFP reporter gene under the control of an IFN-stimulated response element (ISRE) containing MxA promoter. Format: functional. The note with it: 30 µM.
Test [9] concerns the target T4, Tyrosyl-tRNA synthetase, putative (Trypanosoma cruzi (strain CL Brener)) (UniProt Q4DSP6).
T4 sequence (whole entry): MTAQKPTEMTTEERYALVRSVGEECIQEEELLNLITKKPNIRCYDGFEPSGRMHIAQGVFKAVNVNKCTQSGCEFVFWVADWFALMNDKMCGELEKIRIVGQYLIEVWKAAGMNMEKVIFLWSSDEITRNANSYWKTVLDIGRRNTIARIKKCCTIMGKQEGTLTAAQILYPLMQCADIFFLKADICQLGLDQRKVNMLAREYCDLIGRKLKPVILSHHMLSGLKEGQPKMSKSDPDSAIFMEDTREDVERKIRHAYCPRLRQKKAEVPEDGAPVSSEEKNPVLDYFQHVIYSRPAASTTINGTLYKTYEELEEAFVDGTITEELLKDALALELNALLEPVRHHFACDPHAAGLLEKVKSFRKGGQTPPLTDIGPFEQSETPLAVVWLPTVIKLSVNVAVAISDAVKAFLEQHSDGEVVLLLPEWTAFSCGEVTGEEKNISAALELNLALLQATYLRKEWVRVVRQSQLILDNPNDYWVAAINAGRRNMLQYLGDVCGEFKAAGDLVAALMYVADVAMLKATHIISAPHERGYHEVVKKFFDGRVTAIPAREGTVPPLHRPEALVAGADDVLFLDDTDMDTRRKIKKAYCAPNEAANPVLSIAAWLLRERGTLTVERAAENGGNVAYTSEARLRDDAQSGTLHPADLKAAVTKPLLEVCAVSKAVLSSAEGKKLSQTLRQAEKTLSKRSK
Briefly: Trypanosoma cruzi tyrosyl tRNA synthetase (TcYRS) _High Tyrosine SOP. Further: in the data most compounds retested in dose-response had high values. The test is classed as functional. Conditions: 30 µM.

Test [10] addresses T4, Tyrosyl-tRNA synthetase, putative (Trypanosoma cruzi (strain CL Brener)). Briefly: Trypanosoma cruzi tyrosyl tRNA synthetase (TcYRS) SOP. Format: functional. Conditions: 30 µM.
The target of test [11] is Chromo domain-containing protein 1 (Saccharomyces cerevisiae (strain ATCC 204508 / S288c) (Baker's yeast)) (UniProt P32657). Briefly: ScCHD-1 Enzyme Inhibition Assay. Further: in the data most compounds retested in dose-response had high values. The note with it: 30 µM. Format: functional.
Chain of Chromo domain-containing protein 1 (Saccharomyces cerevisiae (strain ATCC 204508 / S288c) (Baker's yeast)) (P32657 whole entry, the tested form may be a part): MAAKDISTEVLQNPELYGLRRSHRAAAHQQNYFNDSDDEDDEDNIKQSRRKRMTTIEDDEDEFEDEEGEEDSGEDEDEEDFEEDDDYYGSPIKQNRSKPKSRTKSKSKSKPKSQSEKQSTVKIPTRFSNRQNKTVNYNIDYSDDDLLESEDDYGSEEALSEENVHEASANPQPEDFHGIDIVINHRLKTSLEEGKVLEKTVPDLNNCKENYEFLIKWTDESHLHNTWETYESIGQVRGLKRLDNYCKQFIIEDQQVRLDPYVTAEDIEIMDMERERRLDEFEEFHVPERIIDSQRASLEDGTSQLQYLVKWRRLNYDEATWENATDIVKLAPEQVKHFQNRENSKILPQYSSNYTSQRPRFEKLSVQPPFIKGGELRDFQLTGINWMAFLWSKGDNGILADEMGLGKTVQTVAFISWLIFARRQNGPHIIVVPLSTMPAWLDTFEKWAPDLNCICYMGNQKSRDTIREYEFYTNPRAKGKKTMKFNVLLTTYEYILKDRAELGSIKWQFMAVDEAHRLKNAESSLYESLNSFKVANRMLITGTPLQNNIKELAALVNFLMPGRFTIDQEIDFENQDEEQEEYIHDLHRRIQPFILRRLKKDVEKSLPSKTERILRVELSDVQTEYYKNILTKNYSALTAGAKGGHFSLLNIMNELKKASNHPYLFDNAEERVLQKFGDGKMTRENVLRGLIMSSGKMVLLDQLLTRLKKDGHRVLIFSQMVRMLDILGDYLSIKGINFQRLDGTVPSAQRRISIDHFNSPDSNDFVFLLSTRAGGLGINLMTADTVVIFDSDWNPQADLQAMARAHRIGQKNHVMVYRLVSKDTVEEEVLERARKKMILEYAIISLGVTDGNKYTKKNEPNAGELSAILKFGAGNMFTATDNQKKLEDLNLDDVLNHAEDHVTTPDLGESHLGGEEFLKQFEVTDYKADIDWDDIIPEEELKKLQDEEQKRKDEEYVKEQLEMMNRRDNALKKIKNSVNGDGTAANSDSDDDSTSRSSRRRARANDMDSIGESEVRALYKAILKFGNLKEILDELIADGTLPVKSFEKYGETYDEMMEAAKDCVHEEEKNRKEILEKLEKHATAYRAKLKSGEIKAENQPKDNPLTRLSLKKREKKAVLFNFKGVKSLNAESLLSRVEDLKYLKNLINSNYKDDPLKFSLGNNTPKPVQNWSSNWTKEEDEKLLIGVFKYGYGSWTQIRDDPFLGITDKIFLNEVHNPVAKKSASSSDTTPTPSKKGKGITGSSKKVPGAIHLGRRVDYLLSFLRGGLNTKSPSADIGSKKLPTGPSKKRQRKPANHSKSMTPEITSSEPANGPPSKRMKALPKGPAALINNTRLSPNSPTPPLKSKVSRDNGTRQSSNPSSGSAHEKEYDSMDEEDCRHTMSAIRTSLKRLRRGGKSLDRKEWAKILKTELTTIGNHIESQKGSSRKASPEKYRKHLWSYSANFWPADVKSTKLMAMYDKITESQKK

For some of these results: Entries with a potency or affinity are not part of this list.

Chain of Protein translocase subunit SecA (Escherichia coli (strain K12)) (P10408 whole entry): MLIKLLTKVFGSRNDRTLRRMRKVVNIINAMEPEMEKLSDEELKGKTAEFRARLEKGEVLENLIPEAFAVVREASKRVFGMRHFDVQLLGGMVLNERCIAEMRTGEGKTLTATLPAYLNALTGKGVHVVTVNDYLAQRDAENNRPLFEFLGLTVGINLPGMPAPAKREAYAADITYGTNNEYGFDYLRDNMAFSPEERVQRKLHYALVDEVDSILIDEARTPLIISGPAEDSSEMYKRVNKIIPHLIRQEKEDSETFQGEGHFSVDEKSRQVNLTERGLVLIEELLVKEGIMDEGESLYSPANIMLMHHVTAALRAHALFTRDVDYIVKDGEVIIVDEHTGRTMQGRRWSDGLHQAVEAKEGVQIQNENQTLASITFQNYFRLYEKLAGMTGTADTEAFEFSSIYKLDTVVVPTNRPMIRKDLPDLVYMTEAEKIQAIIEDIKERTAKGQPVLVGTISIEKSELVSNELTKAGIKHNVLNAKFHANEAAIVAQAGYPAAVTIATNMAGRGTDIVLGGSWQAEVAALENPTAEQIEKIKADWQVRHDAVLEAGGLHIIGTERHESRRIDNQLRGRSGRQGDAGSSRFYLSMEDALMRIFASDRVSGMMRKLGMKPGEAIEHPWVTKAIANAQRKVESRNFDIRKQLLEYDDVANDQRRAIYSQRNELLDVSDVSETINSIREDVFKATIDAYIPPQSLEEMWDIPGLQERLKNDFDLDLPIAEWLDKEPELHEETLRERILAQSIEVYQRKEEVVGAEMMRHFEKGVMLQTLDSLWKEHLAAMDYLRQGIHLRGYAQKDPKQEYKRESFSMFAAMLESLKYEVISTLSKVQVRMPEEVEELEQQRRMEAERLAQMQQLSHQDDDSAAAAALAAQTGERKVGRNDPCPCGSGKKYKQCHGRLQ

Take `CS(=O)(=O)NCCCNC(=O)c1cccnc1O`: the Percent Effect was -3.07% in [1]; 0% in test [2]; -3.83% in test [3]; -4.12% in test [4]; 1.76% in test [5]; 1.25% in test [6]. Besides, the Percent Effect in test [7] is 16.6%; in [8] it was 6.15%; in test [9], 7.92%; in test [10], 8.54%; in test [11], -4.62%.
Turning to `O=C(NCCN1CCOCC1)c1cc(-c2ccc3c(c2)CCO3)n[nH]1`, the Percent Effect in test [1] is -4.45%; in [2], 9.33%; in [3], 3.38%; in test [4] it was -3.18%; in test [5], 1.57%; in test [6], -5.11%. Further, the Percent Effect in test [7] is 1.48%; in test [8], -12.9%; in [9], 5.29%; in test [10] it was 7.69%; in test [11], -6.47%.
Turning to `CCN(C(=O)CCCOc1ccccc1F)c1ccncc1`, the Percent Effect is -5.32% in [1]; 18.4% in test [2]; -2.56% in [3]; 5.73% in test [4]; 5.36% in [5]; -20.1% in test [6]. For the same molecule, the Percent Effect is 10.1% in test [7]; 11.9% in [8]; 5.32% in test [9]; 7.79% in [10]; -5.44% in test [11].
Turning to `CC(=O)c1cc(CC(=O)NCc2ccc(F)cc2)cs1`, the Percent Effect in test [1] is -2.72%; in [2], 0%; in test [3], 1.92%; in [4], 3.19%; in [5] it was 1.93%; in test [6], -1.43%. The Percent Effect in test [7] was 1.72%; in test [8], -0.802%; in test [9], 4.76%; in [10], 9.76%; in test [11], -0.261%.
Take `O=C(Cn1nc(-c2ccc(F)cc2)oc1=O)Nc1ccccc1`: the Percent Effect in test [1] was 0.224%; in test [2], 21.1%; in test [3] it was -0.861%; in test [4], -9.34%; in [5], 3.01%; in test [6] it was -2.3%. The Percent Effect in test [7] is 21.6%; in test [8] it was 7.21%; in test [9] it was 6.37%; in [10], 21.9%; in test [11], -11.6%.
Consider `CCOc1ncccc1CNC(=O)N1CCCC1c1cc(C)no1` (stereo not drawn), for which the Percent Effect in test [1] is -3.76%; in test [2], 8%; in test [3], -5.83%; in test [4] it was 0.983%; in test [5], -1.66%; in test [6], 0.521%. The Percent Effect is 12% in test [7]; 14.2% in [8]; 8.2% in test [9]; 16.1% in test [10]; -6.86% in test [11].
As to `Cc1cnn(CCNCc2csc(C)n2)c1`, the Percent Effect in test [1] was -1.46%; in test [2], -5.33%; in [3], -1.53%; in test [4], -3.7%; in test [5] it was -0.876%; in test [6] it was -2.6%. The Percent Effect worked out at 7.5% in [7]; 1.61% in [8]; 3.83% in test [9]; 6.17% in test [10]; 0.841% in test [11].
Turning to `CC(=O)c1c(F)cccc1N1CCC(Cc2cccnc2)CC1`, the Percent Effect in test [1] is -2.45%; in test [2], 8.22%; in test [3], -4.3%; in [4] it was 3.69%; in test [5], 6.15%; in test [6] it was 2.4%. The Percent Effect in test [7] was -1.46%; in test [8], 57.7%; in test [9], 7.29%; in test [10] it was 13.6%; in test [11], -9.38%.
